This passage reports outcome, activation and Potency results from PubChem BioAssay (Tox21).

Results filed as inconclusive are left out. A call without a number means that no potency is given here. Active and inactive are the calls of the source. The call rests on the fitted dose curve.

A short description of the first assay: G protein-coupled receptor (GPCR) small molecule agonists, calcium flux assay: HEK293 wild type cell line counter screen (AID 1920065). The settings on record: HEK293 WT calcium flux, fluorescence, agonist mode; series mostly up to 57.6 µM. In a few lines:
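Fluorescence intensity signals activation. After overnight (18 h) culture and a 1 h calcium dye load at 37 C, compounds are added by pin tool and the plate read at 480/540 nm for 3 min in 1 s steps.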
Consider `CN=C(NC#N)Nc1ccc(C2=NNC(=O)CC2C)cc1` (stereo not given), for which the result was inactive.

For `CCN(CC)CCOC(=O)C(Cc1cccc2ccccc12)CC1CCCO1` (stereo not given), the outcome was inactive.

In the case of `O=c1[nH]cnc2ccccc12`, the outcome was inactive.

On to `CCCCCCCCCCOc1cc2c(=O)c(C(=O)OCC)c[nH]c2cc1OCC`, for which the activation is 0.101% [at 5.23 µM] (inactive).

Regarding `CCC(=O)CC(C)CC` (stereo not given), the activation is -0.478% [at 0.217 µM] (inactive).

For `CCCCOCCOC(=O)COc1ccc(Cl)cc1Cl`, the result was inactive.

For the molecule `CC(=O)CC(=O)OC(C)(C)C`, the result was inactive.

Regarding `CC(COC(C)(C)C)OCCCO` (stereo not given), the outcome was inactive.

Consider `CCCC1CCCC(=O)O1` (stereo not given), for which the outcome was inactive.

For `CCCCCCCCCOC(=O)c1ccccc1C(=O)OCCCCCCCCC`, the outcome was inactive.

With `N#CC1(N)CCCCC1`, the result was inactive.

As for `Cc1ccc(-n2nc(C(C)(C)C)cc2NC(=O)Nc2ccc(OCCN3CCOCC3)c3ccccc23)cc1`, the outcome was inactive.

As to `CCN(CCCCOC(=O)c1ccc(OC)c(OC)c1)C(C)Cc1ccc(OC)cc1` (stereo not given), the outcome was inactive.

Consider `C=COCC(C)C`, for which the outcome was inactive.

For `C/C=C/C(=O)OCC(C)C`, the result was inactive.

`N#CSc1ccc(N)c([N+](=O)[O-])c1`: the outcome was inactive.

As to `C=C(C)C(=O)OCCCCCCCCCCOC(=O)C(=C)C`, the result was inactive.

For `Cc1ccc(C(=O)Oc2ccc(C(O)CNC(C)(C)C)cc2OC(=O)c2ccc(C)cc2)cc1` (stereo not given), the result was inactive.

For `C/C=C/C(=O)Oc1c(CCCCCC(C)C)cc([N+](=O)[O-])cc1[N+](=O)[O-]`, the result was inactive.

Consider `O=C(CCCCCCCCc1cccnc1)N1CCC(C=C(c2ccccc2)c2ccccc2)CC1`, for which the outcome was inactive.

On to `O=C1CCCN1CCO`, for which the outcome was inactive.

On to `N=C(N)c1ccc(OCCCOc2ccc(C(=N)N)cc2)cc1`, for which the result was inactive.

For `COCCCCCCCCOCCC[Si](C)(O[Si](C)(C)C)O[Si](C)(C)C`, the outcome was inactive.

With `CCOC(=N)CC(=O)OCC`, the outcome was inactive.

For `Oc1ccc2c(c1)CCC2`, the result was inactive.

For `CC(C)(C)c1nnc(NS(=O)(=O)c2ccccc2)s1`, the result was inactive.

For the molecule `CCCCc1nc2cccnc2n1Cc1ccc(-c2ccccc2-c2nnn[nH]2)cc1`, the result was inactive.

With `O=C(O)Cc1csc(-c2ccc(Cl)cc2)n1`, the result was inactive.

Regarding `CCOC(=O)Nc1ccc(NCc2ccc(F)cc2)nc1N`, the outcome was inactive.

On to `CC(Cl)C(Cl)Cl` (stereo not given), for which the result was inactive.

Take `O=C(O)C[C@H](O)C[C@H](O)/C=C/c1c(C2CC2)nc2ccccc2c1-c1ccc(F)cc1`: the activation was -0.173% [at 11.8 µM] (inactive).

Turning to `CC(=O)Nc1cccc(C)c1`, the outcome was inactive.

Take `CCCCCCc1ccc(N)cc1`: the result was inactive.

As to `O=C=Nc1cccc(C(F)(F)F)c1`, the outcome was inactive.

Turning to `Cc1cc(SC2=C(O)C[C@@](CCc3ccc(N)cc3)(C(C)C)OC2=O)c(C(C)(C)C)cc1CO`, the outcome was inactive.

Consider `CCCCC(CC)CN1C(=O)C2C3C=CC(C3)C2C1=O` (stereo not given), for which the result was inactive.

For `NCCS`, the outcome was inactive.

For the molecule `O=S1(=O)CC(Cl)(Cl)C(Cl)(Cl)C1`, the result was inactive.

Turning to `CN1CCN(C2Cc3ccccc3Sc3ccc(Cl)cc32)CC1` (stereo not given), the result was inactive.

Consider `CCOC(=O)C1=NN(c2ccc(Cl)cc2Cl)C(C)(C(=O)OCC)C1` (stereo not given), for which the outcome was inactive.

The nature of a further assay: p53 small molecule agonists, cell-based qHTS assay with human liver microsomes (AID 1963577).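 Further: p53 response element beta-lactamase reporter cells with liver microsomes plus NADPH.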 The settings on record: HCT-116 p53RE-bla with human liver microsomes, ratio, 16 h; series mostly up to 66 µM. The gist of the method: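 Metabolically competent format: test substances, human liver microsomes and NADPH (both 0.5 mg/mL final) incubated with p53RE-bla cells 16 h at 37 C. Beta-lactamase reporter signal then quantified by fluorescence.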
In the case of `CN=C(NC#N)Nc1ccc(C2=NNC(=O)CC2C)cc1` (stereo not given), the Potency result was “inactive”.

For the molecule `CCN(CC)CCOC(=O)C(Cc1cccc2ccccc12)CC1CCCO1` (stereo not given), the Potency result is “inactive”.

On to `O=c1[nH]cnc2ccccc12`, for which the Potency entry was “inactive”.

Consider `CCCCCCCCCCOc1cc2c(=O)c(C(=O)OCC)c[nH]c2cc1OCC`, for which the activation was 2.59% [at 5.99 µM] (inactive).

For the molecule `CCC(=O)CC(C)CC` (stereo not given), the activation is -0.0354% [at 0.249 µM] (inactive).

`CCCCOCCOC(=O)COc1ccc(Cl)cc1Cl`: the Potency result is “inactive”.

For `CC(=O)CC(=O)OC(C)(C)C`, the Potency result is “inactive”.

On to `CC(COC(C)(C)C)OCCCO` (stereo not given), for which the Potency result was “inactive”.

On to `CCCC1CCCC(=O)O1` (stereo not given), for which the Potency entry is “inactive”.

With `CCCCCCCCCOC(=O)c1ccccc1C(=O)OCCCCCCCCC`, the Potency entry was “inactive”.

In the case of `N#CC1(N)CCCCC1`, the Potency result was “inactive”.

As to `Cc1ccc(-n2nc(C(C)(C)C)cc2NC(=O)Nc2ccc(OCCN3CCOCC3)c3ccccc23)cc1`, the Potency entry is “inactive”.

Consider `CCN(CCCCOC(=O)c1ccc(OC)c(OC)c1)C(C)Cc1ccc(OC)cc1` (stereo not given), for which the Potency result is “inactive”.

For `C=COCC(C)C`, the Potency entry is “inactive”.

Regarding `C/C=C/C(=O)OCC(C)C`, the Potency entry was “inactive”.

Turning to `N#CSc1ccc(N)c([N+](=O)[O-])c1`, the Potency entry is “inactive”.

With `C=C(C)C(=O)OCCCCCCCCCCOC(=O)C(=C)C`, the Potency entry is “inactive”.

Consider `Cc1ccc(C(=O)Oc2ccc(C(O)CNC(C)(C)C)cc2OC(=O)c2ccc(C)cc2)cc1` (stereo not given), for which the Potency result was “inactive”.

Regarding `C/C=C/C(=O)Oc1c(CCCCCC(C)C)cc([N+](=O)[O-])cc1[N+](=O)[O-]`, the Potency result was “inactive”.

With `O=C(CCCCCCCCc1cccnc1)N1CCC(C=C(c2ccccc2)c2ccccc2)CC1`, the Potency entry was “inactive”.

`O=C1CCCN1CCO`: the Potency entry was “inactive”.

Take `N=C(N)c1ccc(OCCCOc2ccc(C(=N)N)cc2)cc1`: the Potency entry is “inactive”.

Regarding `COCCCCCCCCOCCC[Si](C)(O[Si](C)(C)C)O[Si](C)(C)C`, the Potency result is “inactive”.

Regarding `CCOC(=N)CC(=O)OCC`, the Potency entry is “inactive”.

Turning to `Oc1ccc2c(c1)CCC2`, the Potency result is “inactive”.

With `CC(C)(C)c1nnc(NS(=O)(=O)c2ccccc2)s1`, the Potency result is “inactive”.

Turning to `CCCCc1nc2cccnc2n1Cc1ccc(-c2ccccc2-c2nnn[nH]2)cc1`, the Potency result is “inactive”.

On to `O=C(O)Cc1csc(-c2ccc(Cl)cc2)n1`, for which the Potency result was “inactive”.

Take `CCOC(=O)Nc1ccc(NCc2ccc(F)cc2)nc1N`: the Potency result is “inactive”.

Regarding `CC(Cl)C(Cl)Cl` (stereo not given), the Potency entry is “inactive”.

For `O=C(O)C[C@H](O)C[C@H](O)/C=C/c1c(C2CC2)nc2ccccc2c1-c1ccc(F)cc1`, the activation was -13.7% [at 13.5 µM] (inactive).

`CC(=O)Nc1cccc(C)c1`: the Potency result was “inactive”.

Turning to `CCCCCCc1ccc(N)cc1`, the Potency entry is “inactive”.

For the molecule `O=C=Nc1cccc(C(F)(F)F)c1`, the Potency result is “inactive”.

As for `Cc1cc(SC2=C(O)C[C@@](CCc3ccc(N)cc3)(C(C)C)OC2=O)c(C(C)(C)C)cc1CO`, the Potency result was “inactive”.

Turning to `CCCCC(CC)CN1C(=O)C2C3C=CC(C3)C2C1=O` (stereo not given), the Potency result was “inactive”.

In the case of `NCCS`, the Potency entry is “inactive”.

Turning to `O=S1(=O)CC(Cl)(Cl)C(Cl)(Cl)C1`, the Potency entry is “inactive”.

For `CN1CCN(C2Cc3ccccc3Sc3ccc(Cl)cc32)CC1` (stereo not given), the Potency entry was “inactive”.

For `CCOC(=O)C1=NN(c2ccc(Cl)cc2Cl)C(C)(C(=O)OCC)C1` (stereo not given), the Potency result is “inactive”.
